About 83,000 compounds went through this panel and 20% of them were active in at least one assay; those are over-represented in the sample as a whole.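 Plates (96-well) were seeded with cells, treated with compound at one concentration, and incubated for 48 hours before percent growth was determined.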 Values without a mark were called inactive. Activity calls are given as the source filed them. How the source made its calls: active means growth percent below 10; inactive means the rest.

Here are results for 37 compounds from PubChem BioAssay (NCI).

In this experiment the test system is NCI-H23 lung. Put plainly: NCI-60 one-dose screen, 48 h (100 = growth as untreated, 0 = no growth, -100 = all killed). Conditions: 10 µM unless noted.
For `CO[C@H](C(=O)O)[C@@H]1Cc2cc3cc(OC4CC(OC5CC(O)C(O)C(C)O5)C(O)C(C)O4)c(C)c(O)c3c(O)c2C(=O)[C@H]1OC1CC(OC2CC(OC3CC(C)(O)C(O)C(C)O3)C(O)C(C)O2)C(O)C(C)O1` (some centres not stated), the growth was -0.124% (active). For `O=C(Nc1ccc(Cl)cc1)Nc1nccs1`, the growth was 50.5%. In the case of `CCn1cnc2c(Nc3cccc(Cl)c3)nc(N[C@@H]3CCCC[C@@H]3N)nc21`, the growth was -21.5% (active). As for `C[C@]12CC[C@H]3[C@@H](CC4SC(N)=NC45C/C(=N/NC(N)=O)CC[C@]35C)[C@@H]1CCC2=O` (some centres not stated), the growth is -44.3% (active). In the case of `Fc1ccc(N2COOC3(OOC2)C2CC4CC(C2)CC3C4)cc1`, the growth is 69.4%. As for `C[C@@]1(CCCCCCCCCc2ccc(O)cc2)C[C@]2(C)OC(=O)C[C@@H]2OO1`, the growth is 99.4%. Consider `[Cl][Hg][n]1c(-c2ccco2)nc2ccccc21`, for which the growth was 99%. For the compound `CN1C(=O)N[C@H]2[C@@H]3NC(=O)c4ccc(Br)n4[C@@H]3C[C@]21O`, the growth was -14.5% (active). For the compound `C=CC[PH+](c1ccccc1)c1ccccc1.C=CC[PH+](c1ccccc1)c1ccccc1.[Cl][Pt][Cl]`, the growth was 58.8%.

For `CC[C@H](C)[C@H](NC(=O)C12CC(NC(C)=O)(C1)C2)C(=O)N(C)[C@H](C[C@@H](OC(C)=O)c1nc(C(=O)N[C@@H](Cc2ccccc2)C[C@H](C)C(=O)OC)cs1)C(C)C`, the growth was 30.9%. Next, `O=C1C=C(N2C3C4CCC(C4)C32)C(=O)C=C1c1ccccc1` (configuration not stated): 106%. Turning to `CCn1c2ccccc2c2cc(C(=O)c3cccc4c3CCCN4)ccc21`, the growth is 100%. With `Nc1cc2nc3ccccc3nc2cc1N` the figure was 77.3%.

Turning to `CCOC(=O)C(Cc1ccc(N(CCCl)CCCl)cc1)NC(=O)C(CC(C)C)NC(C)=O` (configuration not stated), the growth was 17.1%. Next, `COC(=O)CCc1c[nH]c2ccc(N(CCCl)CCCl)cc12`: 31.1%. On to `Clc1cccc(Cl)c1Cl`, for which the growth is 102%. With `COc1cc([N+](=O)[O-])c2nc(C)ccc2c1[N+](=O)[O-]` the figure was 105%; with `O=C(CC1(O)C(=O)N(Cc2ccccc2)c2ccc(F)cc21)c1ccc(C(=O)NCC2CCC3(CC2)OOC2(CCCCC2)OO3)cc1` (configuration not stated), -70.8% (active). With `O=C(CCl)c1ccc([N+](=O)[O-])o1`, the growth is 5.38% (active). With `C[S+]1C=Cc2ccccc2C1c1ccc(Cl)cc1` (configuration not stated) the figure was 83.7%. In the case of `COC(=O)[C@@H](C)C[C@H](Cc1ccc2ccccc2c1)NC(=O)c1csc([C@@H](C[C@H](C(C)C)N(C)C(=O)[C@@H](NC(=O)[C@H]2CCCCN2C)C(C)C)OC(C)=O)n1`, the growth is 41.7%.

`O=P(N1CC1)(N1CC1)N1CCc2ccccc21`: the growth is 103%. As to `O=C1Nc2ccccc2C2c3cccn3-c3ccccc3CN12` (configuration not stated), the growth was 70.6%. In the case of `COC(=O)[C@@]1(O)C[C@H]2O[C@]1(C)n1c3ccccc3c3c4c(c5c6ccccc6n2c5c31)C(=O)NC4`, the growth is -43% (active).

Take `NC(=S)c1cn(C2OC(CO)C(O)C2O)c2ncnc(N)c12` (configuration not stated): the growth is -38.8% (active). `CC[C@H](C)[C@H](NC(=O)c1cccn1C)C(=O)N(C)[C@H](C[C@@H](OC(C)=O)c1nc(C(=O)N[C@@H](Cc2ccccc2)C[C@H](C)C(=O)OC)cs1)C(C)C`: the growth is 22.8%. With `OCc1ccc2c(c1)OCO2` the figure was 95.8%. Consider `C[n+]1c(/C=C/c2ccc(N(CCCl)CCCl)cc2)sc2ccccc21`, for which the growth is 44.9%. `ClCCN(CCCl)Cc1ccc(Nc2ccnc3cc(Cl)ccc23)cc1`: the growth was 36.6%. With `Fc1ccc2c(c1)c(-c1nc(-c3c[nH]c4ncccc34)cs1)cn2CCN1CCOCC1` the figure was 60%; with `COc1cc2c(=O)n(C3CCCCCCC3)c3c4cc[nH]c4ncc3c2cc1OC`, 57.5%. Next, `Cn1cc(-c2csc(-c3cn(CCN4CCOCC4)c4ccc(F)cc34)n2)c2cccnc21`: 22.5%. On to `O=C(CC1(O)C(=O)Nc2ccc(Br)cc21)c1ccc(C(=O)NCC2CCC3(CC2)OOC2(CCCCC2)OO3)cc1` (configuration not stated), for which the growth is 53.7%. Regarding `COc1cc(/C=N/C2=C(C#N)C(c3ccco3)c3c(c4cc(C)ccc4oc3=O)O2)cc(OC)c1OC` (configuration not stated), the growth was 95.1%. Next, `CC1(C)N=C(N)N=C(N)N1c1ccc(CCCCc2ccc(Cl)c(S(=O)(=O)F)c2)c(Cl)c1`: 20.4%; `CC12CCC3C(CCC4Cc5[nH]c6ccccc6c5CC43C)C1CCC2O` (configuration not stated): 49.3%. For `COC(=O)[C@@H](C)C[C@H](Cc1ccccc1)NC(=O)c1csc([C@@H](C[C@H](C(C)C)N(C)C(=O)[C@@H](NC(=O)[C@H]2CCCCN2C)C(C(F)(F)F)C(F)(F)F)OC(C)=O)n1`, the growth is 44.8%.
